Experimental data reported in PubChem BioAssay (Tox21).
Several values for one entry are separate records, joined by “and”; a condition that tells them apart may be missing. Equal values may be shown once. Unmarked numbers belong to inactive results. Results filed as inconclusive are left out. A call without a number means that no potency is given here. Activity calls are given as the source filed them. Unless noted, calls come from the whole dose curve; as a rule, active = well fitted curve in the direction sought with a large enough effect in the repeat runs; inconclusive = weak or mixed curves; inactive = no such curve, though single readings can be large; an effect the other way counts as inactive or inconclusive.

Key:
[1] = qHTS assay to identify small molecule agonists of the estrogen receptor alpha (ER-alpha) signaling pathway in the presence of an antagonist - cell viability counter screen (AID 1259386);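 note: cells exposed to compounds for 22 h at 37 °C before the viability read; nearly all actives have a fitted effect of over 30% in size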; note: potency is the fitted concentration of half-maximal effect
Outline: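 Using estrogen-depleted VM7Luc4E2 cells, the 15-concentration compound series was applied together with 10.0nM ICI-182,780 and incubated 22hr at 37C/5% CO2. Cell viability was then scored by CellTiter-Fluor.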

[2] = molecular target: Progesterone receptor (Homo sapiens) (UniProt P06401); assay: qHTS assay to identify small molecule agonists of the progesterone receptor (PR) signaling pathway (AID 1346784; calls by dose curve; note: nearly all actives have a fitted effect of over 30% in size)
Outline: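 Compounds were tested for PR agonism in HEK 293T cells bearing a beta-lactamase gene under UAS control. Treatment lasted 16 hr at 37C; signal came from fluorescence of a FRET substrate.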

[3] = molecular target: Progesterone receptor (Homo sapiens) (UniProt P06401); assay: qHTS assay to identify small molecule antagonists of the progesterone receptor (PR) signaling pathway (AID 1346795; active = well fitted inhibition curve with a large enough effect in the signal ratio in the repeat runs, not every such curve was filed as active; the % refers to the signal ratio; note: potency is the fitted concentration of half-maximal effect)
Outline: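 In HEK293T cells bearing the PR-UAS-bla reporter, compound effects on promegestone-driven (1 nM) beta-lactamase expression are assessed after 16 hr using a fluorescent FRET substrate incubated 2 hr at room temperature.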

[4] = qHTS assay to identify small molecule agonists of the progesterone receptor (PR) signaling pathway - cell viability counter screen (AID 1346799; calls by dose curve; note: nearly all actives have a fitted effect of over 45% in size)
Outline: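 Here, 3,000 PR-UAS-bla HEK293T cells per well were treated with compounds for 16 hr after a 6 hr preincubation at 37C and 5% CO2; cell viability is the CellTiter-Glo luminescence signal.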

[5] = qHTS assay to identify small molecule antagonists of the TGF-beta/Smad signaling pathway - cell viability counter screen (AID 1346824); note: nearly all actives have a fitted effect of over 50% in size
Outline: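 SBE-bla HEK 293T cells, incubated overnight, then compound plus 0.25 ng/mL TGF-beta1 (stock added) for 5 hr at 37 C. Viability was read in the same wells by CellTiter-Glo luminescence after 30 min at room temperature.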

[6] = qHTS assay to identify small molecule agonists of the TGF-beta/Smad signaling pathway - cell viability counter screen (AID 1346829); note: top concentration of the series differs between compounds; nearly all actives have a fitted effect of over 45% in size
Outline: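 Luminescence from CellTiter-Glo, read after a 30 min room-temperature incubation, gives cell viability of SBE-bla HEK 293T cells treated 5 hr with compounds at 37 C.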

[7] = qHTS assay to identify small molecule agonists of the TGF-beta/Smad signaling pathway (AID 1346859; active = well fitted activation curve with a large enough effect in the signal ratio in the repeat runs, not every such curve was filed as active; the % refers to the signal ratio; note: series mostly up to about 77 µM)
Outline: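 Each well held 4,000 SBE-bla HEK 293T cells incubated overnight before compound addition; 5 hr later the cleavable FRET substrate went on for 2 hr at room temperature, and fluorescence was read at two emissions.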

[8] = molecular target: Thyrotropin-releasing hormone receptor (Homo sapiens) (UniProt P34981); assay: qHTS assay to identify small molecule antagonists of the thyrotropin-releasing hormone receptor (TRHR) signaling pathway (AID 1346877; active = well fitted inhibition curve with a large enough effect in the repeat runs, not every such curve was filed as active; note: series mostly up to about 51 µM)
Outline: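 Calcium signal in dye-loaded TRHR/HEK293 cells; compounds added 5 min before TRH (1 nM final); fluorescence monitored 3 min at 1 s steps.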

[9] = molecular target: Thyrotropin-releasing hormone receptor (Homo sapiens) (UniProt P34981); assay: qHTS assay to identify small molecule agonists of the thyrotropin-releasing hormone receptor (TRHR) signaling pathway (AID 1346891; calls by dose curve; note: series mostly up to about 58 µM)
Outline: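 Screening of agonists relied on calcium signalling in HEK293 cells expressing human TRHR: dye loading 2 h at 37 °C preceded compound addition and a 3-min fluorescence time course.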

[10] = Human pregnane X receptor (PXR) small molecule agonists, qHTS cell viability counter screen (AID 1346977); note: nearly all actives have a fitted effect of over 50% in size
Outline: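 Tox21 qHTS format; PXR-Luc HepG2, 2,000/well, charcoal-stripped FBS 5%. Cpd exposure 24hr. Read: CellTiter-Fluor fluorescence, multiplexed with luciferase.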

[11] = Caspase-3/7 induction in HepG2 cells by small molecules, qHTS assay (AID 1346978); note: nearly all actives have a fitted effect of over 15% in size
Outline: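 Wild-type HepG2 cells, 2,000/well, settled 5 hr at 37 C and 5% CO2, then compound-treated for 17 hr; caspase-3/7 activity read by luminescent Caspase-Glo 3/7 after 30 min at room temperature.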

[12] = Caspase-3/7 induction in CHO-K1 cells by small molecules, qHTS cell viability counter screen (AID 1346979); note: nearly all actives have a fitted effect of over 35% in size; note: potency is the fitted concentration of half-maximal effect
Outline: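 CellTiter-Fluor viability check, qHTS format: wild-type CHO-K1, 16hr compound treatment, 1hr reagent incubation, fluorescence read.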

[13] = Caspase-3/7 induction in CHO-K1 cells by small molecules, qHTS assay (AID 1346980); note: nearly all actives have a fitted effect of over 15% in size
Outline: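 Wild-type CHO-K1 cells exposed to compounds for 17hr at 37 C, 5% CO2. Caspase-3/7 activity then measured by Caspase-Glo 3/7 luminescence after 30min at room temperature.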

[14] = Caspase-3/7 induction in HepG2 cells by small molecules, qHTS cell viability counter screen (AID 1346981); note: series mostly up to about 92 µM; nearly all actives have a fitted effect of over 30% in size
Outline: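 After a 5-hr attachment period at 37 C and 5% CO2, wild-type HepG2 cells received compounds in DMSO. Sixteen hours later CellTiter-Fluor was dispensed and the fluorescent signal quantified after a further hour.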

[15] = molecular target: Nuclear receptor subfamily 1 group I member 2 (Homo sapiens) (UniProt O75469); assay: Human pregnane X receptor (PXR) small molecule agonists, qHTS assay (AID 1346982); note: nearly all actives have a fitted effect of over 35% in size; note: potency is the fitted concentration of half-maximal effect
Outline: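 Tox21 qHTS; PXR-Luc HepG2; compounds pinned from DMSO; 24 hr, 37 C; ONE-Glo luciferase detection, 30 min room temperature.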

[16] = molecular target: Nuclear receptor subfamily 1 group I member 2 (Rattus norvegicus) (UniProt Q9R1A7); assay: Rat pregnane X receptor (rPXR) activation by small molecules, qHTS assay (AID 1346983); settings: rPXR luciferase reporter cells, One-Glo luminescence, 24 h; max activation: hits give high values; note: nearly all actives have a fitted effect of over 20% in size; note: potency is the fitted concentration of half-maximal effect
Outline: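 Cell-based rPXR activation assay: rPXR cells, 2,000 per well, rested 5hr at 37 C, then exposed to compounds in DMSO for 24 hr at 37 C. Luciferase activity read by One-Glo luminescence after 30 min at room temperature.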

[17] = molecular target: Nuclear receptor subfamily 1 group I member 2 (Homo sapiens) (UniProt O75469); assay: CYP3A4 induction through human pregnane X receptor (PXR) by small molecules, qHTS assay (AID 1346984); note: nearly all actives have a fitted effect of over 40% in size; note: potency is the fitted concentration of half-maximal effect
Outline: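 Cells (DPX-2; HepG2 with PXR element plus CYP3A4-promoter luciferase) settled 5hr, then were treated 24hr at 37C. A 3hr, 3uM-final Luciferin-IPA step preceded luminescence measurement with One-Glo.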

[18] = molecular target: Nuclear receptor subfamily 1 group I member 2 (Homo sapiens) (UniProt O75469); assay: Human pregnane X receptor (PXR) activation by small molecules, qHTS assay (AID 1346985); note: nearly all actives have a fitted effect of over 40% in size; note: potency is the fitted concentration of half-maximal effect
Outline: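 DPX-2 cells (HepG2 co-transfected with a PXR response element and a CYP3A4-promoter luciferase construct) were seeded at 2,000 per well, rested 5 hr at 37C, then exposed to DMSO-dissolved compounds for 24 hr. Activation was read as luciferase luminescence.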

[19] = qHTS assay to identify small molecule antagonists of the progesterone receptor (PR) signaling pathway - cell viability counter screen (AID 1346798); note: series mostly up to about 92 µM; nearly all actives have a fitted effect of over 50% in size
Outline: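 Following a 4 hr attachment, PR-UAS-bla HEK293T cells in charcoal-stripped FBS medium were exposed to compounds with R5020 for 16 hr; CellTiter-Glo was added and luminescence read after 30 min at room temperature.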

Chain of Nuclear receptor subfamily 1 group I member 2 (Rattus norvegicus) (Q9R1A7 whole entry, looked up): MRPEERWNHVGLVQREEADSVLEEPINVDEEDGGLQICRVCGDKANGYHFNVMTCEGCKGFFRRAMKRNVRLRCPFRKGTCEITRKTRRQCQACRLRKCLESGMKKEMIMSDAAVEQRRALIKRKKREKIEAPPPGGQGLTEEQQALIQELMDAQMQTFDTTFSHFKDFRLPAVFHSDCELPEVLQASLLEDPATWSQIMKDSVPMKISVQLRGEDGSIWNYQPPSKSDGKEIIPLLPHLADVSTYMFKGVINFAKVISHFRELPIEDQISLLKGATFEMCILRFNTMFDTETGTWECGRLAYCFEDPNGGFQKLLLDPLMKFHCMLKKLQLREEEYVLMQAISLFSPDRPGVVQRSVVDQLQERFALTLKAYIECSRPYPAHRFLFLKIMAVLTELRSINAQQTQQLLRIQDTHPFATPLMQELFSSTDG
Chain of Nuclear receptor subfamily 1 group I member 2 (Homo sapiens) (O75469 whole entry, looked up): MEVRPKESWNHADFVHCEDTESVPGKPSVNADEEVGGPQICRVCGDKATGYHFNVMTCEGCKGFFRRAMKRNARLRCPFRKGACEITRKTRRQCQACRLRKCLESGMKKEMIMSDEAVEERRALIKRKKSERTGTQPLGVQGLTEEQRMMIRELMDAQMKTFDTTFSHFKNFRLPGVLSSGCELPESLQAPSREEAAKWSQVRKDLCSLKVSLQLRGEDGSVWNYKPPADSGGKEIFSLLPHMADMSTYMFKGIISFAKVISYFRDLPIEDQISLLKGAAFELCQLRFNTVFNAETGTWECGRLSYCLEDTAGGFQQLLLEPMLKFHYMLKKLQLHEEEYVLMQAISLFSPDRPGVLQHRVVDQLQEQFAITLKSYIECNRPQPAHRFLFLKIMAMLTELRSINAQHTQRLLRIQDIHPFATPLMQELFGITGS
Chain of Thyrotropin-releasing hormone receptor (Homo sapiens) (P34981 whole entry, looked up): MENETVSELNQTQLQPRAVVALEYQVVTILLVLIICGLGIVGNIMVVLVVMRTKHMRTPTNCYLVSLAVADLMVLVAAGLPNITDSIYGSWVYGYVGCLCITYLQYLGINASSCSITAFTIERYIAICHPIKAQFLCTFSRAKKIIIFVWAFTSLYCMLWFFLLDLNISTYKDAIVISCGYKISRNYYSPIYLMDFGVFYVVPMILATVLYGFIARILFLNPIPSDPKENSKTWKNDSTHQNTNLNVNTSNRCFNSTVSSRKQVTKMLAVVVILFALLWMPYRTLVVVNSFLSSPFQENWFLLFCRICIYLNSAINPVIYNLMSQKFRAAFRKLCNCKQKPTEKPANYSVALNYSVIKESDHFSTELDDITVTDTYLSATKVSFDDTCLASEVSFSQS
Chain of Progesterone receptor (Homo sapiens) (P06401 whole entry, looked up): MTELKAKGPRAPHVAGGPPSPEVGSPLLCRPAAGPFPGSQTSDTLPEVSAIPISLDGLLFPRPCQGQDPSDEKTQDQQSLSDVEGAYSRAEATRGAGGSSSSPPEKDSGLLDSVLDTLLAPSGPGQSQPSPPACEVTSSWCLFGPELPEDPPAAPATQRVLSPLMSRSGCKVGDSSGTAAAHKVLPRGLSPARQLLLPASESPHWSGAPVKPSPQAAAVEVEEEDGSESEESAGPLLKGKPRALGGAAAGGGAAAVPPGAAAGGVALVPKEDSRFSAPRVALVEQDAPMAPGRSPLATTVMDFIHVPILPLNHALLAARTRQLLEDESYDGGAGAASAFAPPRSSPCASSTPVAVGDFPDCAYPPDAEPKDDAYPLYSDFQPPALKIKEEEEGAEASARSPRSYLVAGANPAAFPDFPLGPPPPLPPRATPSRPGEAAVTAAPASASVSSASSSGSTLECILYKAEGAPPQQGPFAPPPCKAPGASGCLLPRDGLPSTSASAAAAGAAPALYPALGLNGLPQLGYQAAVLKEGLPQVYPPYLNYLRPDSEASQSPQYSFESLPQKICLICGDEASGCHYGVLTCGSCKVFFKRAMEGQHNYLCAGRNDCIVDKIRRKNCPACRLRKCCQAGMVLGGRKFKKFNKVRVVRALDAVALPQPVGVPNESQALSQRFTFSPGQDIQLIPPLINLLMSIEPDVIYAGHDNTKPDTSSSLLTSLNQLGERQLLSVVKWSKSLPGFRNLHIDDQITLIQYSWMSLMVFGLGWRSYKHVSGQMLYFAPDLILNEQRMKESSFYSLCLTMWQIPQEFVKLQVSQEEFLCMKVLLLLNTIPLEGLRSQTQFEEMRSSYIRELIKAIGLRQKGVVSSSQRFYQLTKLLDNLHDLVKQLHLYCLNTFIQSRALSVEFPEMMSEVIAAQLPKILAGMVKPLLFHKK

Row | SMILES | Potency [1] | Potency [2] | Potency [3] | Potency [4] | outcome [5] | outcome [6] | outcome [7] | outcome [8] | Potency [9] | Potency [10] | Potency [11] | Potency [12] | outcome [13] | Potency [14] | Potency [15] | max activation [16] | Potency [17] | Potency [18] | Potency [19] | Potency [16]
1 | COc1ccc(S(=O)(=O)Nc2nnc(CC(C)C)s2)cc1 | inactive | inactive | inactive | inactive | inactive | inactive | inactive | inactive | inactive | inactive | inactive | inactive | inactive | inactive | inactive | -1.31% and -1.74% | inactive | inactive | – | –
2 | CCCCc1ccc2nc(NC(=O)OC)[nH]c2c1 | inactive | inactive | 4.22 µM (active) | – | inactive | inactive | – | inactive | inactive | – | inactive | 1.19 µM (active) | inactive | inactive | 2.98 µM (active) | – | – | 4.47 µM (active) | – | –
3 | Cc1cc2c(s1)Nc1ccccc1N=C2N1CCN(C)CC1 | – | inactive | inactive | inactive | inactive | inactive | inactive | inactive | inactive | – | inactive | 7.5 µM (active) | inactive | – | inactive | -3.7% | inactive | inactive | inactive | –
4 | Cc1ccc(C(C)C)cc1O | inactive | inactive | inactive | inactive | inactive | inactive | inactive | – | – | – | inactive | inactive | inactive | inactive | inactive | – | – | – | – | –
5 | CC(C)C1=CC2=CC[C@@H]3[C@](C)(CCC[C@@]3(C)C(=O)O)[C@H]2CC1 | inactive | – | inactive | inactive | inactive | inactive | – | – | inactive | inactive | – | – | inactive | inactive | 27.3 µM (active) | -2.9% | inactive | inactive | inactive | –
6 | COc1cc2c(cc1N)oc1ccccc12 | inactive | inactive | 44.2 µM (active) | – | inactive | inactive | inactive | – | inactive | – | inactive | – | inactive | inactive | 27.9 µM (active) | – | – | – | inactive | –
7 | CCCCCCOc1ccc(N)cc1 | inactive | inactive | – | inactive | inactive | inactive | inactive | – | – | inactive | inactive | – | inactive | inactive | 48.6 µM (active) | – | – | – | inactive | –
8 | CC(C)NC[C@@H](O)COc1cccc2ccccc12 | inactive | – | inactive | – | inactive | inactive | inactive | inactive | inactive | inactive | inactive | inactive | inactive | inactive | – | – | – | – | – | –
9 | CC1(C)C(=O)N(Cl)C(=O)N1Br | inactive | – | inactive | inactive | inactive | inactive | inactive | inactive | inactive | inactive | inactive | inactive | inactive | inactive | inactive | – | – | – | – | –
10 | CCN(CC)C(=O)N(CC)CC | inactive | inactive | inactive | inactive | inactive | inactive | inactive | – | – | inactive | inactive | inactive | inactive | inactive | inactive | – | – | – | – | –
11 | Cc1cc(S(=O)(=O)O)c(N)cc1Cl | inactive | – | inactive | inactive | inactive | inactive | inactive | inactive | inactive | inactive | inactive | inactive | inactive | inactive | inactive | – | – | – | inactive | –
12 | Cc1nc(N)nc(N)c1-c1ccc(Cl)c(Cl)c1 | inactive | – | – | inactive | – | – | – | inactive | inactive | – | – | inactive | inactive | inactive | inactive | – | – | – | – | –
13 | O=CCCc1ccccc1 | inactive | inactive | inactive | inactive | inactive | inactive | inactive | – | – | inactive | inactive | inactive | inactive | inactive | – | – | – | – | – | –
14 | CC1(C)O[C@@H]2C[C@H]3[C@@H]4CCC5=CC(=O)CC[C@]5(C)[C@@]4(F)[C@@H](O)C[C@]3(C)[C@]2(C(=O)CCl)O1 | inactive | – | inactive | inactive | inactive | inactive | inactive | – | – | – | inactive | inactive | inactive | – | 9.44 µM (active) | – | – | 5.01 µM (active) | inactive | 1 µM (active)
15 | Nc1ccc(Oc2ccc(N)c(N)c2)cc1 | 54.5 µM (active) | – | – | – | inactive | inactive | inactive | inactive | inactive | – | inactive | 61.1 µM (active) | inactive | – | 19.3 µM (active) | – | – | – | – | –
16 | CCc1cc(Cl)c(OC)c(C(=O)NC[C@@H]2CCCN2CC)c1O | inactive | – | inactive | – | inactive | inactive | inactive | – | – | inactive | inactive | inactive | inactive | inactive | 7.5 µM (active) | -0.901% | 15.8 µM (active) | 25.1 µM (active) | inactive | –
17 | CCC(=O)c1ccc2c(c1)N(CCCN(C)C)c1ccccc1S2 | inactive | inactive | – | inactive | inactive | inactive | inactive | inactive | inactive | – | – | inactive | inactive | – | inactive | – | – | – | inactive | –
18 | Cn1cnc2c(F)c(Nc3ccc(Br)cc3Cl)c(C(=O)NOCCO)cc21 | inactive | inactive | inactive | – | inactive | inactive | inactive | – | – | inactive | inactive | inactive | inactive | inactive | inactive | – | – | – | inactive | –
